A short description of assay [1]: ATG_TCF_b_cat_CIS: Attagene CIS-FACTORIAL HepG2 Assay for human T-Cell-Factor with beta-catenin (TCF/b-cat) (AID 2282965). Particulars: HepG2 TCF/beta-catenin cis-reporter transcription, actives raise or lower the signal. Summed up:
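Cells of the HepG2 line carry transiently transfected reporter units whose promoters respond to endogenous factors. Twenty-four hours post-dosing, reporter mRNA induction is measured by fluorescent RT-PCR and capillary electrophoresis, with DMSO as baseline.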

A short description of assay [2]: ATG_TAL_CIS: Attagene CIS-FACTORIAL HepG2 Assay for human TAL Basal Promoter (AID 2282966).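 Further: background control endpoint measuring basal TAL promoter reporter mRNA not a specific factor.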 As to conditions: HepG2 Attagene cis-factorial TAL promoter reporter; actives raise or lower the signal. Summed up: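 Steps: transfect HepG2 with multiple reporter transcription units; dose 24 h; isolate RNA, reverse-transcribe, PCR-amplify, label with 6-FAM, digest with HpaI; resolve by capillary electrophoresis. Bidirectional fitting against DMSO baseline.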

Assay [3] can be described thus: ATG_TGFb_CIS: Attagene CIS-FACTORIAL HepG2 Assay for human Transforming Growth Factor (TGF) (AID 2282967). Particulars: HepG2 Attagene CIS TGFb reporter, mRNA transcription; actives raise or lower the signal. Summed up: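 Multiplexed cis-reporter HepG2 system, 24 h treatment; mRNA induction read by fluorescence after RT-PCR and CE; DMSO negative control, bidirectional curve fitting.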

Assay [4] in a line: ATG_VDRE_CIS: Attagene CIS-FACTORIAL HepG2 Assay for human Vitamin D Receptor Element (VDRE) (AID 2282968). As to conditions: HepG2 VDRE cis-reporter transcription, actives raise or lower the signal. Summed up: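 Cell-based multiplexed reporter format in human liver HepG2 cells, 24 h post-dose. Fluorescence from capillary electrophoresis of reporter cDNA gives the signal, with DMSO as negative control and baseline.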

For assay [5], the target named is Nuclear receptor subfamily 1 group I member 3 (Homo sapiens) (UniProt Q14994). The assay can be described thus: ATG_CAR_TRANS: Attagene TRANS-FACTORIAL HepG2 Assay for human Constitutive Androstane Receptor (CAR) (AID 2282969; active means hit-call score of the fitted dose curve at least 0.9, where 1 is the maximum;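 further: activators raise reporter mRNA above DMSO so AC50 marks induction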). Particulars: HepG2 Attagene TRANS-FACTORIAL CAR reporter. Summed up:
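HepG2 cells transiently transfected with GAL4-UAS reporter units; TRANS format reads activity of exogenous chimeric NR-Gal4 protein. After 24 h dosing, reporter mRNA quantified by RT-PCR, 6-FAM labelling and capillary electrophoresis; gain of signal fitted against DMSO.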

Assay [6] deals with X-box-binding protein 1 (Homo sapiens) (UniProt P17861). The assay can be described thus: ATG_Xbp1_CIS: Attagene CIS-FACTORIAL HepG2 Assay for human X-box Binding Protein 1 (XBP1) (AID 2282972). As to conditions: HepG2 XBP1 cis-element reporter, Attagene multiplex; actives raise or lower the signal. Summed up: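 After a 24-hour chemical exposure of HepG2 cells carrying cis-regulated reporters, reporter mRNA levels are assessed. Quantification uses RT-PCR, 6-FAM labelling and capillary electrophoresis. Gain- or loss-of-signal is fitted against DMSO.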
X-box-binding protein 1 (Homo sapiens), sequence (P17861 whole entry, looked up): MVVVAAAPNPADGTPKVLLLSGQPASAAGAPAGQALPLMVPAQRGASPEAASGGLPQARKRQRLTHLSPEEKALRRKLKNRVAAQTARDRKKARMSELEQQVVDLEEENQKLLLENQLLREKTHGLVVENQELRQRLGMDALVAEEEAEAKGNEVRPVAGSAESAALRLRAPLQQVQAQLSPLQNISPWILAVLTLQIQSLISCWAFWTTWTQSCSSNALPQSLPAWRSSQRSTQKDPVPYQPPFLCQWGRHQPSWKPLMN

Assay [7] in a line: ATG_M_19_TRANS: Attagene TRANS-FACTORIAL HepG2 Assay for M19 Transcription Factor (Internal Marker) (AID 2282974; active means hit-call score of the fitted dose curve at least 0.9, where 1 is the maximum). As to conditions: HepG2 Attagene TRANS-FACTORIAL M19 internal marker reporter. Summed up: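 Cells: human HepG2, transiently transfected with multiplexed reporter transcription units. Exposure: 24 h. Detection: RT-PCR of reporter mRNA with capillary electrophoresis. Analysis: gain-of-signal vs DMSO.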

For assay [8], the target named is Steroid hormone receptor ERR1 (Homo sapiens) (UniProt P11474). The assay can be described thus: ATG_ERRa_TRANS: Attagene TRANS-FACTORIAL HepG2 Assay for human Estrogen-Related Receptor alpha (ERRa) (AID 2282971; active means hit-call score of the fitted dose curve at least 0.9, where 1 is the maximum). As to conditions: HepG2 Attagene TRANS reporter, ERRa transactivation. Summed up: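 Signal gain relative to DMSO for an ERRa-Gal4 chimeric receptor, read as reporter mRNA by RT-PCR/capillary electrophoresis. Human HepG2 liver cells, transient multiplex reporter transfection, 24 h chemical exposure.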
Steroid hormone receptor ERR1 (Homo sapiens), sequence (P11474 whole entry, looked up, the tested form may be a part): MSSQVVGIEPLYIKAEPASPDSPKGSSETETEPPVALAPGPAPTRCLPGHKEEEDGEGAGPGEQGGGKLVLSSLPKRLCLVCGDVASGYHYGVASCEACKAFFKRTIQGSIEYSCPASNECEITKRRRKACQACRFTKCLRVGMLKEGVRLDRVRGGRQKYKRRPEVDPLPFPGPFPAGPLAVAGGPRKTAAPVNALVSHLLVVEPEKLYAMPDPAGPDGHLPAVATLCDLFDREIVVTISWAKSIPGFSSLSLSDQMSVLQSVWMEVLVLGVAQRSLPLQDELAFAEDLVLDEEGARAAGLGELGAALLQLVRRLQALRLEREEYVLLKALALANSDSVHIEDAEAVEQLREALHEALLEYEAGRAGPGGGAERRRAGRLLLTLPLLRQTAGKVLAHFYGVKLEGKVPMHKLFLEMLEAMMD

In assay [9] the target is Estrogen receptor (Homo sapiens) (UniProt P03372). Briefly: ATG_ERa_TRANS: Attagene TRANS-FACTORIAL HepG2 Assay for human Estrogen Receptor alpha (ERa) (AID 2282970; active means hit-call score of the fitted dose curve at least 0.9, where 1 is the maximum). As to conditions: HepG2 Attagene TRANS ERa GAL4 reporter, mRNA. Summed up:
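Multiplexed cell-based reporter format in HepG2: chimeric ERa-Gal4 protein drives GAL4-UAS reporter transcription. Fluorescent reporter mRNA quantified by capillary electrophoresis 24 hours after dosing; endpoint fitted as signal gain against DMSO.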

Assay [10] is described as follows: ATG_GAL4_TRANS: Attagene TRANS-FACTORIAL HepG2 Assay for GAL4 (Internal Marker) (AID 2282976; active means hit-call score of the fitted dose curve at least 0.9, where 1 is the maximum). As to conditions: HepG2 Attagene TRANS GAL4 internal marker reporter. Summed up: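 Liver HepG2 line bearing multiplexed GAL4-UAS reporter constructs; 24 h chemical treatment. Transcripts were quantified as fluorescent fragments on capillary electrophoresis after RT-PCR and HpaI cut, with activity fitted upward from DMSO.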

Several values for one entry are separate records, joined by “and”; a condition that tells them apart may be missing. Equal values may be shown once. Records with an inconclusive call do not appear. A structure can be active in one record and inactive in another. Activity calls are given as the source filed them. How the source made its calls, unless noted: active means hit-call score of the fitted dose curve at least 0.9, where 1 is the maximum; inactive means score below 0.9.

Estrogen receptor (Homo sapiens), sequence (P03372 whole entry, looked up, the tested form may be a part): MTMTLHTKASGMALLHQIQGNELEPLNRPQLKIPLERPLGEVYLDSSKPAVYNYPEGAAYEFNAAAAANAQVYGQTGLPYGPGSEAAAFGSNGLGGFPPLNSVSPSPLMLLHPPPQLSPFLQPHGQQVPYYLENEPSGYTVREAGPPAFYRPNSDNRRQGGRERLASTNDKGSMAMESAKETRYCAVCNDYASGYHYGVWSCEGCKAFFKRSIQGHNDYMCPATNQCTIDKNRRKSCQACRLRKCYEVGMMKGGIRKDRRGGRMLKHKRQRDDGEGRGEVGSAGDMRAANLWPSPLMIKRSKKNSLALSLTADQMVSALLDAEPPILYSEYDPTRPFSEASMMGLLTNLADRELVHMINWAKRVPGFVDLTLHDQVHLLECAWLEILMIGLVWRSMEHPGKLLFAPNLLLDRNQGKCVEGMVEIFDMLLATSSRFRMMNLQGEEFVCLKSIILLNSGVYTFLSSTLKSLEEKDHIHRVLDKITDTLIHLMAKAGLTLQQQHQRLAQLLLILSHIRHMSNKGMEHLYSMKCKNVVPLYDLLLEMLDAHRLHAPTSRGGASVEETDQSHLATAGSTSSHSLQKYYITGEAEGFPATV
Nuclear receptor subfamily 1 group I member 3 (Homo sapiens), sequence (Q14994 whole entry, looked up, the tested form may be a part): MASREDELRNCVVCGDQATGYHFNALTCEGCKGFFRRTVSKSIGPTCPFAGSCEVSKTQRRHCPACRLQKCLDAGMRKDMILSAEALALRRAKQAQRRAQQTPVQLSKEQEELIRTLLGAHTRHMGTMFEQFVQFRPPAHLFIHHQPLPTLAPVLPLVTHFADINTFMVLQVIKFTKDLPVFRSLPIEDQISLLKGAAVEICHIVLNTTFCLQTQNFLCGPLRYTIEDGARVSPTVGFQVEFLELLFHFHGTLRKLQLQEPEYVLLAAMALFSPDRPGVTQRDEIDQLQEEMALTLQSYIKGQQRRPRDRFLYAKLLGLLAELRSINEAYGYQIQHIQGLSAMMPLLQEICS

Turning to `CCOC(=O)C(C)Oc1ccc(Oc2nc3ccc(Cl)cc3o2)cc1` (stereo not given), the compound was classed as inactive in [1], in assay [2], in [3], in assay [4], in assay [5] and in [6]. Besides, the compound was classed as inactive in assay [7].
Turning to `CCCCCCC(C)OC(=O)COc1nc(F)c(Cl)c(N)c1Cl` (stereo not given), the compound was called inactive in [1], in assay [2], in assay [3], in assay [4], in assay [8] and in [6].
With `CCNc1nc(N)nc(Cl)n1`, the call in [1], in assay [2], in assay [3], in assay [4], in [5] and in [8] was inactive. Also, the result in assay [6] was inactive.
As for `COC(=O)c1ccccc1C(=O)O`, the compound was classed as inactive in assay [1], in assay [2], in assay [3], in assay [4], in [6] and in assay [7].
On to `COC(=O)c1ccc(I)cc1S(=O)(=O)NC(=O)Nc1nc(C)nc(OC)n1`, for which the call in assay [1], in assay [2], in assay [3], in assay [4] and in assay [6] was inactive.
Take `C[C@]12C[C@H](O)[C@H]3[C@@H](CCC4=CC(=O)CC[C@@]43C)[C@@H]1CC[C@@H]2C(=O)CO`: the compound was called inactive in assay [1], in assay [2], in assay [3], in assay [9], in assay [6] and in [7]. Also, the half-maximal activity concentration (AC50) in assay [9] was 100 µM (active) and 49.6 µM (active).
Turning to `O=C(O)c1ccccc1`, the outcome in assay [1], in [2], in assay [3], in assay [4], in assay [5] and in assay [9] was inactive. For the same compound, the outcome in assay [6] and in [7] was inactive.
In the case of `CC1(C)C(C=C(Cl)Cl)C1C(=O)OCc1cccc(Oc2ccccc2)c1` (stereo not given), the compound was classed as inactive in assay [1], in [2], in [3], in assay [5], in assay [6] and in assay [7]. For the same compound, in [10], the compound was classed as inactive. In addition, the half-maximal activity concentration (AC50) is 10 µM (active) in assay [4] and 25.9 µM (active) in assay [9].
With `CCOC(=O)COc1cc(-n2ncc(C(F)(F)F)c(C)c2=O)c(F)cc1Cl`, the result in assay [1], in assay [2], in assay [3], in assay [4], in assay [9] and in [6] was inactive. In assay [7], the result was inactive.
Take `C=CCOC(Cn1ccnc1)c1ccc(Cl)cc1Cl` (stereo not given): the outcome in assay [1], in assay [2], in assay [3], in [5], in assay [6] and in assay [7] was inactive. In addition, the call in assay [10] was inactive. In addition, the half-maximal activity concentration (AC50) in assay [4] is 3.43 µM (active).
For the compound `CCCCC(CC)COC(=O)c1ccccc1C(=O)O` (stereo not given), the result in [1], in assay [2], in [3], in [4], in assay [5] and in [6] was inactive. In addition, the compound was classed as inactive in assay [7] and in assay [10].
For `CCOC(=O)C(C)Oc1ccc(Oc2cnc3cc(Cl)ccc3n2)cc1` (stereo not given), the result in [1], in assay [2], in [3], in [4], in assay [5] and in [6] was inactive. Moreover, the compound was classed as inactive in assay [7].
With `CSC(=O)c1cccc2nnsc12`, the compound was called inactive in [1], in assay [2], in assay [3], in assay [4], in assay [6] and in assay [7]. Besides, in assay [10], the outcome was inactive.
As to `CCCOC(=O)NCCCN(C)C`, the compound was classed as inactive in [1], in [2], in [3], in assay [4], in assay [5] and in assay [6]. Besides, the outcome in assay [7] was inactive.
For the compound `COCCO`, the call in [1], in assay [2], in assay [3], in [4], in [5] and in assay [6] was inactive. The compound was classed as inactive in [7] and in assay [10].
For `CCOC(=O)[C@H](C)Oc1ccc(Oc2nc3ccc(Cl)cc3o2)cc1`, the outcome in assay [1], in [2], in assay [3], in [4], in assay [5] and in assay [6] was inactive. For the same compound, the compound was classed as inactive in [7].
`COC(=O)c1c(Cl)nn(C)c1S(=O)(=O)NC(=O)Nc1nc(OC)cc(OC)n1`: the call in assay [1], in assay [2], in [3], in assay [4], in assay [9] and in assay [6] was inactive.

The record behind these values is PubChem BioAssay (EPA / NIEHS).
